Compound activity deposited in PubChem BioAssay by National Center for Advancing Translational Sciences (NCATS).
D2 ag-1: agonists of human D2 dopamine receptor (beta-arrestin); activation, % (concentration not given with the values); P14416; DiscoveRx PathHunter D2 beta-arrestin, luminescence, 90 min; 100% = 57 uM dopamine signal; 0.084% of 360,000 active; in the data active = activation above about 40%; inconclusive = between about 15% and that limit
Target sequence (P14416 whole entry, looked up): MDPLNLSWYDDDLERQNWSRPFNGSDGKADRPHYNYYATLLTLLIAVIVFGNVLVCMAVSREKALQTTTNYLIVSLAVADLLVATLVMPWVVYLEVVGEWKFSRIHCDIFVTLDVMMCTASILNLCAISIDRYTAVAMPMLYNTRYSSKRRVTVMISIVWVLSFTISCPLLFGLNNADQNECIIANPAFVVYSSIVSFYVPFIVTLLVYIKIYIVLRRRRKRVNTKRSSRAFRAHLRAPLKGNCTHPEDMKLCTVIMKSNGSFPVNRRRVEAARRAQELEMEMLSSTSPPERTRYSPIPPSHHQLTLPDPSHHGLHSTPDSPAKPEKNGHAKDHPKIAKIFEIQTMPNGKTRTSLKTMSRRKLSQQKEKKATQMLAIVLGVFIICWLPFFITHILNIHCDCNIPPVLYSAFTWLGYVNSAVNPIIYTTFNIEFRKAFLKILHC
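DiscoveRx PathHunter D2 beta-arrestin cells (2,100/well) attached overnight, then compound-stimulated 90 min at 37 C in HBSS/10 mM HEPES/0.1% Tween-20 buffer; beta-galactosidase complementation read by luminescence after 1 h at ambient temperature. Dopamine 57 uM final (EC100) as control.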
D2 PAM-1: D2 dopamine receptor (human) potentiation | P14416 | 0.34% of 340,000 active | potentiation, % at 10 µM | HEK293 T-REx D2, calcium flux, EC20 dopamine potentiation;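 active = potentiation over 3 SD above the plate norm, cut at about 30% in these data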; also: 0% is about no effect
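Potentiation of an EC20 dopamine calcium response is measured in a force-coupled, tetracycline-inducible Hek293 Trex D2 line. Compound-only kinetic reads over 180 s flag agonists before dopamine addition.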
D2 antag: antagonists of human D2 dopamine receptor | P14416 | HEK293 TREx D2 cells, calcium flux, dopamine EC80 | inhibition, % at 10 µM | 2% of 340,000 active; in the data active = inhibition above about 30%; inactive = below that, where a call was filed; also: 0% is about no effect
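Tetracycline-induced HEK293 T-REx cells expressing D2 force-coupled to calcium signalling were dye-loaded, exposed to compound for 180 s, then challenged with an EC80 of dopamine; calcium flux was followed kinetically for a further 180 s.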
D2 PAM-2: human D2 receptor positive allosteric modulation; P14416; 0.23% of 360,000 active; potentiation, % (no concentration beside the values); DiscoveRx D2 beta-arrestin cells, luminescence, 90 min; 100% = 57 uM dopamine signal; in the data active = potentiation above about 50%; inconclusive = mostly about 30% to 49%
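PathHunter D2 cells, attached overnight at 37 deg C, received compound in DMSO plus dopamine at EC20 (50 nM final) for 90 min at 37 deg C. Beta-arrestin recruitment was read as luminescence after 1 h with detection reagent at ambient temperature.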
D2 ag-2: agonists of human D2 dopamine receptor | P14416 | HEK293 T-REx D2 cells, calcium flux agonist mode | activation, % at 2 µM | 0.53% of 340,000 active | AID 485358;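 active = activation over 3 SD above normal in the single-dose calcium agonist read, cut at about 30% in these data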; also: 0% is about no effect
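Tetracycline-induced HEK293 Trex cells with D2 receptor force-coupled to calcium signaling, plated overnight at 30 C and loaded with no-wash calcium dye. Calcium flux read kinetically for 180 s after compound addition; responses flag agonists.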
* marks the source's active call; other numbers are inactive results; ? = inconclusive; . = not tested or not shown; ! = a repeat was not active. Only some compounds are listed: those with a hit (about 2.4% of all), similar ones and a draw of the others.

SMILES	D2 ag-1	D2 PAM-1	D2 antag	D2 PAM-2	D2 ag-2
COc1ccc(OCC(=O)OCc2cc(=O)n3nc(C4CC4)sc3n2)cc1	.	-10.1	.	.	0.4
Cc1ccc(CN(Cc2ccco2)C(=O)c2ccccc2Br)o1	.	8.4	.	.	-0.9
COCCCNC(=O)C1C2C=CC3(CN(Cc4ccc(C)cc4)C(=O)C13)O2 (stereo unspecified)	-1.4	14.6	39.1*	-11.9	0.2
COc1ccccc1NC(=O)NC1CCS(=O)(=O)C1 (stereo unspecified)	-4.4	-5.3	39.2*	-4.5	0.7
CCN(C(=O)Cn1c(=O)n(CCCS(=O)(=O)C2CCCCC2)c(=O)c2ccccc21)c1cccc(C)c1	.	5.5	.	.	-0.7
CSc1cccc(CN2CCN(Cc3ccccc3)C(CCO)C2)c1 (stereo unspecified)	-1.8	-34.8	38.9*	-7.5	-2.8
Cc1cc(C)n(-c2nc3cc(Cl)ccc3nc2N2CCN(c3ccccc3F)CC2)n1	.	-5.8	.	.	0.4
Cc1ccc(OCC(=O)Nc2ccc3nc(SCC(=O)N4CCCC4)sc3c2)cc1C	.	-12.5	.	.	-1.8
COc1ccc(CCNS(=O)(=O)c2ccc3c(c2)OCCO3)cc1OC	-0.8	105.5*	1.5	-3.8	0.4
CC(=O)c1c(O)c2ccccc2n(C)c1=O	-3.7	-5.2	10.2	-0.2	-2.2
COc1cc(C(=O)Nc2ccc(-c3cc(C(F)(F)F)nn3-c3ccccc3)cc2)cc(OC)c1OC	.	-4.4	.	.	-0.5
Cn1c(SCC2CCCO2)nnc1-c1ccncc1 (stereo unspecified)	0.7	5.3	6.8	4.1	-0.5
CCOc1ccccc1C(=O)N(Cc1ccco1)Cc1ccccc1F	.	-0.4	.	.	-0.2
CSCCC(NC(=O)COc1ccccc1)C(=O)N1CC(C)CC(C)C1 (stereo unspecified)	3.4	6.5	-2.9	-2.2	-0.1
Cc1ccc(NC(=O)CC2SC(=O)NC2=O)cc1 (stereo unspecified)	-8.8	7.3	-7.5	-18.0	-0.3
CCCN1CCc2c(sc(NC(=O)c3ccc(S(=O)(=O)N(C)c4ccccc4)cc3)c2C(N)=O)C1	-6.5	-0.5	-3.5	-11.5	77.6*
CC(=O)c1ccc(NC(=O)CSc2nccn2Cc2ccc3c(c2)OCO3)cc1	.	0.7	.	.	-0.3
CC(C)N1CCc2c(sc(NC(=O)CCc3ccccc3)c2C(N)=O)C1	-0.7	25.0	10.5	-4.2	-0.5
Cc1ccc(N=c2c([N+](=O)[O-])nn(-c3ccc4c(c3)OCCO4)n2O)cc1F	?	0.3	1.8	57.6*	0.1
C[C@H](CS)C(=O)N1CCC[C@H]1C(=O)O	2.3	12.9	30.0*	-6.4	0.6
O=C1OC(N2CCN(C(=O)C3CCCO3)CC2)c2ccccc21 (stereo unspecified)	2.8	-5.4	-11.2	55.0*	0.3
Cc1ccc(C(=O)Nc2nnc(SCc3cc(=O)c4c(C)ccc(C)c4[nH]3)s2)cc1	.	-7.1	.	.	0.5
COc1cccc(CC(=O)Nc2sc3c(c2C(N)=O)CCCC3)c1	1.7	-8.9	39.3*	-1.0	-0.3
C=CCNC(=O)c1cccc(NS(=O)(=O)c2ccc(Cl)cc2)c1	-0.6	-26.0	-4.4	-7.1	-0.5
CCOc1ccc(-c2nnc(N)s2)cc1	-0.7	73.9*	0.7	-9.2	-0.3
SMILES	D2 ag-1	D2 PAM-1	D2 antag	D2 PAM-2	D2 ag-2
COc1ccc(C(CNC(=O)c2oc3ccc(Cl)cc3c2C)N2CCCCC2)cc1 (stereo unspecified)	-3.9	-13.7	-21.2	-17.2	-1.3
COCC(=O)Nc1cccc(C(F)(F)F)c1	-5.8	32.7*	-7.7	-16.2	0.8
O=C(CNS(=O)(=O)c1ccccc1)OCC(=O)c1ccc(F)cc1	-4.0	36.0*	-16.1	-5.5	-2.0
O=C(NCCCN1CCCC1=O)Nc1ccc(Cl)cc1	0.3	.	.	-7.1	.
COc1ccccc1/C=C/CN1CCN(Cc2ccc(F)cc2)C(CCO)C1 (stereo unspecified)	-2.1	.	.	-17.6	.
CC(=O)Nc1ccc(N2Cc3ccccc3C2)cc1	7.3	0.9	-2.2	51.6*	1.3
COc1ccccc1NC(=O)c1nnn(CC(=O)Nc2cccc(SC)c2)c1N	-2.4	35.4*	-5.6	-11.3	-1.3
CC(C)c1ccc(NC(=O)CN2C(=O)COc3ccc(S(=O)(=O)N4CCCCCC4)cc32)cc1	.	1.9	.	.	0.5
CN1C(=O)/C(=C/c2ccccc2OCc2ccccc2)NC1=S	-3.7	-2.0	23.7	-19.3	0.2
Fc1ccc(CNc2cc(-c3ccccc3)nc3nncn23)cc1	.	3.6	.	.	0.2
Cc1nc(SCC(=O)Nc2ccccc2Cl)oc1C	-1.1	0.0	31.2*	4.5	0.0
CCOc1cccc(CN2CCCC(C(=O)c3cc(Cl)ccc3OC)C2)c1O (stereo unspecified)	1.7	-19.6	65.6*	-22.1	1.0
N#C/C(=C/c1ccc(-c2ccccc2)o1)c1nc(-c2cccs2)cs1	1.6	10.2	-16.0	2.9	87.2*
Cc1ccccc1NC(=O)Cn1nnc(-c2ccc(CN3CCC(C)CC3)cc2)n1	0.4	-8.2	33.3*	-15.4	1.6
CN1CCN(S(=O)(=O)c2cccc(C(=O)Oc3ccc(C(C)(C)C)cc3)c2)CC1	-1.1	5.0	34.3*	-6.8	0.7
CCC(C)NC(=O)c1cnn(-c2ccc(Cl)cc2)c1C1CCN(C(=O)OC(C)(C)C)CC1 (stereo unspecified)	.	5.8	.	.	0.0
CCC(=O)N1CCc2cc(Br)cc(S(=O)(=O)CCC(=O)N3CCN(c4ccccc4F)CC3)c21	.	-13.4	.	.	0.0
Cc1c(CCC(=O)NCCc2ccccc2F)c(=O)oc2cc(O)ccc12	.	-14.4	.	.	-0.9
Cn1c(=O)cc(OCCCC(=O)NCCCN2CCN(Cc3ccccc3)CC2)c2ccccc21	-2.1	-14.3	-23.0	-19.0	-0.7
CC(=O)OC(C)CS(=O)(=O)c1ccccc1 (stereo unspecified)	-3.1	25.9	30.2*	0.2	0.0
Cc1nc2c3ccccc3nc(NNC(=O)CCC(=O)N3CCN(c4ccccc4)CC3)n2n1	3.4	0.6	27.4	-2.6	30.9*!
CCC(C)c1ccccc1N1CC(C(=O)N2CCN(S(=O)(=O)c3cccc([N+](=O)[O-])c3)CC2)CC1=O (stereo unspecified)	3.7	-8.1	35.8*	8.0	0.7
COc1ccc(C(CNC(=O)CCNS(=O)(=O)c2ccc(Br)cc2)N2CCCC2)cc1 (stereo unspecified)	-5.8	16.0	-21.2	-37.3	-0.1
COc1cccc(C(=O)NC2CCCC2)c1	5.6	-0.1	-0.8	-9.0	-0.1
CC(=O)c1cccc(NC(=O)c2c(-c3ccccc3)c(-c3ccccc3)nn(C)c2=O)c1	.	-3.2	.	.	-0.8
Nc1nonc1-n1nnc(C(=O)N/N=C/c2ccccc2Cl)c1CN1CCOCC1	3.9	43.5*	3.9	-9.3	0.2
